Hit rate of the full screen: of about 5,500 compounds, about 2,000 (36%) were called active. Not shown: some 18% with an inconclusive outcome. Rule as the data show it: active = normalized growth mostly below about 0.91 (no sharp cut-off); inconclusive = no clear call, values can overlap the other calls; inactive = mostly above about 0.92. Some of the results follow.
Test: chemical genetic growth profiling, strain panel (AID 1159580);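 also: tested at 20 µM; growth read once vehicle control cultures reached saturation at 30 °C; 1 = growth at the plate median or of vehicle wells; lower values mean less growth of the strain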
Conditions: S. cerevisiae deletion strains, growth OD

Measured: normalized growth

COc1ccc(Oc2cc(C)nc3ccccc23)cc1
active: locus YEL061C, strain CIN8, hits give low values 0.884 | locus YHR030C, strain SLT2, hits give low values 0.269 | locus YKL190W, strain CNB1, hits give low values 0.906 | locus YLR039C, strain RIC1, hits give low values 0.606 | locus YLR085C, strain ARP6, hits give low values 0.527 | locus YLR262C, strain YPT6, hits give low values 0.701 | locus YPL241C, strain CIN2, hits give low values 0.845 | locus YPR135W, strain CTF4, hits give low values 0.397
inactive: locus YAL013W, strain DEP1, hits give low values 1.01 | locus YBR229C, strain ROT2, hits give low values 1 | locus YDL101C, strain DUN1, hits give low values 1.02 | locus YDL134C, strain PPH21, hits give low values 0.989 | locus YDR150W, strain NUM1, hits give low values 1.02 | locus YGR078C, strain PAC10, hits give low values 1.01 | locus YHR087W, strain rtc3, hits give low values 0.999 | locus YJR043C, strain POL32, hits give low values 1 | locus YJR075W, strain HOC1, hits give low values 1.02 | locus YLR058C, strain SHM2 (second series), hits give low values 1 | locus YML094W, strain GIM5, hits give low values 0.941 | locus YMR219W, strain ESC1, hits give low values 1.01 | locus YMR263W, strain SAP30, hits give low values 1.02 | locus YNL153C, strain GIM3, hits give low values 0.991 | locus YNL298W, strain CLA4 (second series), hits give low values 0.876 | locus YNL322C, strain KRE1, hits give low values 1.01 | locus YNR030W, strain Alg12, hits give low values 0.967 | locus YPL055C, strain LGE1, hits give low values 1.02

Source: PubChem BioAssay AID1159580 (chemical genetic matrix, 2015)
